Compound activity as filed in PubChem.
DAX1 inh – DAX1 (NR0B1) inhibitors on StAR promoter, primary screen, cell-based, luminescence, SF-1 (NR5A1), full-length DAX-1; inhibition, % at 6.8 µM; 1.1% of 370,000 active; HEK293T StAR-luciferase reporter, SF-1/DAX-1 repression relief; AID 652010, 2013;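 active means inhibition above the mean over all tested compounds plus 3 SD, cut at about 3.6% in these data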;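 further: 0% = DAX-1 cells with DMSO and 100% = cells lacking DAX-1 with DMSO; higher inhibition means more luminescence from relief of DAX-1 repression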
esBAF inh – Bmi1 luciferase reporter increase in mESCs, primary screen, esBAF inhibitor project, mouse ES cells, Bmi1 luciferase knock-in, single point. 24 h; 100% = twice the neutral-well signal. reporter increase, % at 12.5 µM. 2% of 350,000 active; in the data active means activation above about 40%; inconclusive means no clear call, values can overlap the other calls;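 further: 0% = median of the plate's neutral control wells and 100% = double that signal; a rise in the Bmi1 reporter signal indicates esBAF inhibition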
ssDAF12 agonist – S. stercoralis DAF-12 nuclear receptor activators, primary screen, cell-based, luminescence, HEK293, GRIP1 co-expression, lit1-tk-luc; activation, % at 6.8 µM; 1% of 370,000 active; HEK293 ssDAF-12/GRIP1 lit1-tk-luc reporter; % of 3 µM dafachronic acid response;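 active means activation above the mean over all tested compounds plus 3 SD, cut at about 0.9% in these data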;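 further: 0% = DMSO-only wells and 100% = 3 µM delta7-dafachronic acid wells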
Wnt bcat act – Wnt/beta-catenin pathway activators, primary screen, cell-based, plate reader, single point | Wnt/beta-catenin reporter cell assay, activator | activation, % at 9.35 µM | 1.2% of 300,000 active | AID 743398, 2014; in the data active means activation above about 30%, passing the limit was not always enough; inconclusive means no clear call, values can overlap the other calls;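 further: 0% = neutral control wells and 100% = positive control wells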
hgDAF12 agonist – H. glycines DAF-12 receptor agonists, primary screen, cell-based, luminescence, HEK293, GAL4 fusion, UAS-luciferase. 1.8% of 370,000 active. HEK293 GAL4-hgDAF12 UAS-luciferase reporter, agonist luminescence; normalized to butyrate control. Nuclear hormone receptor DAF-12 (Heterodera glycines), GAL4 fusion. activation, % at 6.8 µM;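 active means activation above a cutoff set at the mean of all screened compounds plus 3 SD, cut at about 10% in these data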;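 further: 0% = DMSO wells and 100% = sodium butyrate wells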
hcDAF12 agonist – H. contortus DAF-12 nuclear receptor activators, primary screen, cell-based, luminescence, HEK293, lit1-tk-luc reporter; HEK293 hcDAF-12 lit1-tk-luc reporter; 0% DMSO, 100% Δ7-dafachronic acid; activation, % at 6.8 µM; 1.4% of 370,000 active;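 active means activation above the mean of all tested compounds plus 3 SD, cut at about 5.5% in these data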;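 further: 100% = response to 3 µM Δ7-dafachronic acid high control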
An asterisk follows results filed as active; ? = inconclusive; · = no result shown. Hits are enriched below; roughly 4.2% of the tested compounds scored in any of these assays.

SMILES	DAX1 inh	esBAF inh	ssDAF12 agonist	Wnt bcat act	hgDAF12 agonist	hcDAF12 agonist
Cc1cc(C)cc(NC(=O)Nc2ccc(N3CCCCC3)cc2)c1	1.2	·	-0.9	38.9*	6.2	1.1
COc1ccc(S(=O)(=O)N(C)C[C@@H]2Oc3ccc(NC(=O)Cn4cnnn4)cc3C(=O)N([C@H](C)CO)C[C@H]2C)cc1	·	-6.2	·	·	·	·
Cn1ccsc1=NC(=O)c1cccc(OC(F)F)c1	0.6	52.5*	0.4	21.6	9.0	3.2
C[C@H]1CN([C@@H](C)CO)C(=O)c2cc(C#Cc3ccncc3)cnc2O[C@@H]1CN(C)CC1CCCCC1	·	5.4	·	·	·	·
C[C@H]1CN([C@@H](C)CO)C(=O)c2cc(-c3cccnc3)cnc2O[C@@H]1CN(C)C(=O)c1cccc(F)c1	·	-3.4	·	·	·	·
Cc1ccc(SCC(=O)c2ccc[nH]2)cc1	0.1	60.7*	-1.0	8.2	10.9*	-0.1
CNc1ncc(C(=O)c2ccc(Cl)c(Cl)c2)s1	0.2	77.1*	-1.7	·	3.4	-1.3
CN(C)c1ccc(/C=N/NC(=O)CN2CCCCC2)cc1Br	0.8	-5.6	1.3*	12.7	-1.1	-1.6
C/C(=N\NC(=O)c1ccc(CN2CCOCC2)cc1)c1ccc(NC(=O)c2ccccc2)cc1	2.9	65.6*	-0.6	9.9	11.4*	5.2
CCN(C(=O)c1cc2c(=O)n3ccccc3nc2s1)C1CCCCC1	0.0	58.0*	-1.1	9.5	2.4	3.2
Cc1cccc(NC(=O)c2cnn3ccccc23)c1C	0.0	41.9*	-1.8	-0.9	5.6	0.9
O=C(c1cccs1)N1CCC(c2ccccc2)C1 (stereo unspecified)	0.7	·	0.2	50.7*	12.1*	2.3
CC(C)C(=O)Nc1cccc(C(=O)Nc2nnc(C(C)C)s2)c1	2.1	8.9	0.2	·	7.4	2.0
Cc1ccc(S(=O)(=O)N(C)C[C@@H]2Oc3ncc(-c4ccccc4)cc3C(=O)N([C@H](C)CO)C[C@@H]2C)cc1	·	0.5	·	·	·	·
CS(=O)(=O)c1ccc2nc(NC(=O)c3cc([N+](=O)[O-])cc([N+](=O)[O-])c3)sc2c1	-0.1	5.1	-0.7	-0.1	0.7	-0.3
C[C@@H]1CN([C@H](C)CO)C(=O)c2cc(NC(=O)CCC(F)(F)F)ccc2O[C@@H](C)CCCCO[C@@H]1CN(C)C(=O)c1ccccc1	·	2.0	·	·	·	·
O=C1CSC(=S)N1N=Cc1c(O)ccc2ccccc12	1.5	·	1.0*	5.1	3.9	4.1
O=Cc1c(C(=O)O)n(CC(=O)O)c2ccccc12	-0.1	·	-0.4	·	0.9	5.8*
CO[C@H]1CN(C)C(=O)c2cc(NC(=O)C3CC3)ccc2OC[C@@H](C)N(Cc2ccccc2)C[C@@H]1C	·	8.3	·	·	·	·
O=C(CSc1ccccc1)NCCc1ccc(F)cc1	-0.5	9.0	-1.1	2.1	2.1	-1.1
CCN(CC)c1ccc(NC(=O)c2cc3ccccc3o2)c(C)c1	-1.0	45.3*	-0.7	·	-0.2	-1.5
COc1ccc(-c2cn[nH]c2C)cc1	-0.8	·	-0.7	1.8	1.6	-0.1
Cc1ccc(Nc2nc(CSc3nnnn3-c3ccccc3)cs2)cc1	-0.6	2.4	-1.4	6.6	-1.7	-2.2
Cc1cccc(NC(=S)NC(=O)c2ccc(Br)o2)c1C	-0.5	·	-1.3	-0.9	6.6	0.7
COc1ccccc1C#Cc1cnc2c(c1)C(=O)N([C@H](C)CO)C[C@H](C)[C@@H](CN(C)C(=O)CN(C)C)O2	·	-4.9	·	·	·	·
SMILES	DAX1 inh	esBAF inh	ssDAF12 agonist	Wnt bcat act	hgDAF12 agonist	hcDAF12 agonist
C=CCOn1c(=O)c(-c2ccccc2)[n+]([O-])c2ccccc21	-0.4	0.8	0.3	2.2	-1.7	3.7
O=C(Nc1cccnc1)c1cc(-c2ccc(Cl)cc2Cl)on1	0.7	-1.5	-0.2	43.2*	5.4	2.3
Cc1noc(C)c1S(=O)(=O)N(C)C[C@H]1OCCCC[C@@H](C)Oc2ccc(NS(=O)(=O)c3ccc(Cl)cc3)cc2C(=O)N([C@@H](C)CO)C[C@@H]1C	·	6.9	·	·	·	·
CCCCCC(=O)Nc1nc2ccccc2[nH]1	1.4	?	-1.4	53.4*	7.6	0.9
C[C@H]1CN([C@@H](C)CO)S(=O)(=O)c2ccc(C#CC3(O)CCCC3)cc2O[C@H]1CN(C)C(=O)Cc1ccccc1	·	7.5	·	·	·	·
O=C1/C(=C/N(C(=O)c2ccco2)c2ccc(Br)cc2)Sc2ccccc21	·	48.4*	·	·	·	·
CCOc1ccc(C(=O)NC2C(=O)N3C(C(=O)O)=C(COC(C)=O)CSC23)cc1OCC (stereo unspecified)	4.4*	·	-0.9	0.1	1.2	-0.1
C[C@@H]1CN([C@H](C)CO)C(=O)c2cccc(NS(=O)(=O)c3cccs3)c2O[C@H]1CN(C)S(=O)(=O)c1ccc(F)cc1	·	-2.6	·	·	·	·
C=C(C)c1sc(-c2ccccc2)nc1C	-0.3	·	-1.2	-2.9	0.5	0.4
CO[C@@H]1CN(C)C(=O)c2cc(NC(=O)C3CCCC3)ccc2OC[C@@H](C)N(CCC(F)(F)F)C[C@H]1C	·	-3.0	·	·	·	·
C/C(CC(=O)Nc1c(C)cc(C)cc1C)=N\NC(=O)c1cnccn1	0.8	6.3	-1.7	·	7.3	-0.2
CO[C@H]1CN(C)C(=O)c2cc(NC(=O)NC(C)C)ccc2OC[C@@H](C)N(Cc2ccccn2)C[C@H]1C	·	-0.5	·	·	·	·
CO[C@@H]1CN(C)C(=O)c2cc(NC(C)=O)ccc2OC[C@@H](C)N(CCc2ccccc2)C[C@@H]1C	·	-1.6	·	·	·	·
COc1ccc(C(=O)/C(=C/N(C)C)S(=O)(=O)c2ccccc2)cc1	2.2	·	-0.5	11.6	12.1*	2.9
Cc1cc(CN2CCCC(N3CCc4ccccc4C3)C2)cc(C)c1O (stereo unspecified)	0.1	-3.3	0.8	-3.3	10.8*	5.3
O=C(NC1CCC1)[C@@H]1[C@@H](CO)[C@@H]2Cn3c(ccc(C4=CCCC4)c3=O)[C@@H]2N1C(=O)C1CCCC1	·	-1.6	·	·	·	·
CC(C)(C)c1csc(N/N=C/c2cccnc2)n1	2.3	33.8*	-1.3	12.4	6.7	0.5
CNC(=O)c1sc(-c2ccc(Cl)cc2)nc1C	1.9	67.5*	-1.2	8.1	7.1	1.7
C[C@@H]1CN([C@@H](C)CO)C(=O)Cc2cc(NC(=O)c3ccncc3)ccc2O[C@H]1CN(C)Cc1ccc(C(F)(F)F)cc1	·	-9.0	·	·	·	·
O=C(OCC(=O)c1ccc[nH]1)c1ccc2ccccc2n1	0.4	·	-0.3	-0.2	1.0	2.5
C[C@@H]1CN([C@@H](C)CO)C(=O)c2cc(C3=CCCC3)cnc2O[C@H]1CN(C)Cc1ccccc1C(=O)O	·	-5.6	·	·	·	·
COc1cccc(C(=O)NOCc2ccccc2)c1OC	4.4*	-6.1	0.9	25.9	10.3	2.7
